HIF-2a block = HIF-2a reporter inhibitors, primary screen, luminescence, 786-0 RCC cells; 786-0 RCC cells HIF-2a reporter, luciferase luminescence, overnight; inhibition, % at 18.8 µM; 360,000 compounds, 0.72% hits;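 active = inhibition of the luminescence signal of 40% or more relative to plate controls, in a single-dose primary screen at 18.75 µM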
CF NFkB inh = inhibitors of PAF-induced NF-kB signaling, primary screen, cell-based, GFP fluorescence, uHTS | 360,000 compounds, 0.86% hits | inhibition, % at 5 µM | KKLEB NF-kB-GFP reporter, GFP fluorescence overnight;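 active = at least 50% inhibition at 5 µM, scaled per plate between neutral and stimulator controls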;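 also: PAF is a Pseudomonas aeruginosa culture filtrate used as stimulus; plate controls were PAF-stimulated DMSO wells for no effect and unstimulated DMSO wells for full effect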
TRPM1 prom inh = inhibitors of MITF-dependent TRPM1 promoter reporter, primary screen, cell-based, SK-MEL-5, single point, luciferase; SK-MEL-5 TRPM1 promoter luciferase, 24 h; inhibition, % at 12.5 µM; 330,000 compounds, 0.83% hits; AID 488899, 2010;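 active = mean inhibition across replicates of 60% or more, whatever share of single replicates reaches that level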
Peg3 promoter = Peg3 promoter-driven luciferase inhibitors, primary screen, cell-based, HeLa, luciferase luminescence; HeLa PEG-Prom luciferase reporter, overnight; inhibition, % at 20 µM; 360,000 compounds, 1.7% hits;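 active = inhibition of at least 50% at 20 µM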
KKLEB tox = cytotoxicity in KKLEB CF airway cells, primary screen, cytotoxicity control for CF NF-kB inhibitor project, cell-based, uHTS, fluorescence assay plates. 360,000 compounds, 0.36% hits. activity change (cytotoxicity), % at 5 µM. KKLEB CF airway cells viability, ATPlite luminescence, overnight; hits give low values; cells stimulated with P. aeruginosa culture filtrate. AID 602141, 2011;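 active = corrected activity change at or below -50% at 5 µM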
Shn3 inh set2 = reduction of Shn3 3'UTR firefly luciferase signal, primary screen, Schnurri-3 inhibitor project, cell-based, Clone20 osteoblasts, set 2. inhibition, % at 12.5 µM. 360,000 compounds, 0.52% hits. AID 588674, 2011. Clone20 osteoblast Shn3 3'UTR firefly luciferase, 24 h;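 active = mean inhibition of at least 75% with every replicate also reaching 75%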;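 also: 0% = median of neutral control wells and 100% = pilot-screen positive control compound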
CF NFkB conf = inhibitors of PAF-induced NF-kB signaling, retest, confirmation, cell-based, GFP fluorescence, single concentration; shares compounds with CF NFkB inh; KKLEB CF airway cells, overnight; 1,300 compounds, 64% hits; AID 602472, 2012; inhibition, % at 5 µM; in the data active = inhibition above about 40%;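 also: stimulus PAF is a Pseudomonas aeruginosa filtrate and not platelet activating factor; plate controls were DMSO wells with stimulus for no effect and unstimulated DMSO wells for full effect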
Mdm2-MdmX confirm = retested Mdm2-MdmX interaction blockers, confirmation, cell-based, luminescence, single concentration, set 2; 740 compounds, 99% hits; shares compounds with HIF-2a block; AID 504601, 2011; inhibition, % at 8 µM; SaOS-2 split-luciferase Mdm2/MdmX complementation;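 active = mean inhibition of the luminescence signal across two replicates at or above 26 percent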
HIF-2a inh conf = HIF-2a reporter inhibitor retest, confirmation, luminescence, 786-0 RCC cells | shares compounds with HIF-2a block | inhibition, % at 18.8 µM | HIF-2a luciferase reporter luminescence, overnight | 1,800 compounds, 56% hits;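 active = mean inhibition across four replicates of at least 40 percent at the single tested concentration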
HIF-1a counter = HIF-1a luciferase reporter signal reduction – MiaPaCa-2 cells, single concentration, counter-screen for HIF-2a inhibitor project, confirmation; shares compounds with HIF-2a block; MiaPaCa-2 HIF-1a luciferase reporter, desferoxamine, overnight; inhibition, % at 18.8 µM; 1,800 compounds, 72% hits; AID 651589, 2012;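 active = mean inhibition of the reporter signal across four replicates at the single tested dose of 50% or more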
* hit, by the source's call; . = no result shown. Compounds with a hit are over-represented: about 2.7% of the library has one in this group of screens.

SMILES	HIF-2a block	CF NFkB inh	TRPM1 prom inh	Peg3 promoter	KKLEB tox	Shn3 inh set2	others
CCC1(C2=NCCN2)Cc2ccccc2O1 (centres undefined)	-3	-4	15	-5	18	6
COc1cc(C)cc2oc(=O)c(CC(=O)N3C[C@H]4C[C@@H](C3)c3cccc(=O)n3C4)c(C)c12	10	5	2	10	3	-2
Cc1c(C(=O)N2CCC3(CC2)OCCO3)sc2ncnc(N3CCc4ccccc4C3)c12	21	-12	4	21	9	-7
CNC(=O)Oc1c(C)[nH]ccc1=O	17	3	.	-2	0	-10
CC(=O)c1c(C)n(C2CCCCC2)c2ccc(O)cc12	20	96*	14	20	-14	14	CF NFkB conf=100*;Mdm2-MdmX confirm=85*
C[CH2][Hg][S]c1ccccc1C(=O)O	97*	86*	95*	94*	-89*	98*	Mdm2-MdmX confirm=102*
COC(=O)C1=C(c2ccccc2OCc2ccccc2)C[C@@H]2CC[C@H]1N2C(=O)NCc1ccc(C(F)(F)F)cc1	9	11	2	14	-17	34
COc1ccc2c(c1)[nH]c1c(C)nccc12	38*	57*	18	18	6	27	CF NFkB conf=83*;HIF-2a inh conf=12;HIF-1a counter=86*
COC(=O)C1=C(c2cccc(OC)c2OC)C[C@@H]2CC[C@H]1N2C(=O)NCCS(C)=O (some centres undefined)	-3	16	-8	-7	4	-1
CCCCn1nnnc1C(C1CC1)N1CCC(n2c(=O)[nH]c3ccccc32)CC1 (centres undefined)	-10	7	.	44	-5	2
COc1cc2c(cc1O)C[C@H]1NCCc3cc4c(c-2c31)OCO4	50*	-315	23	44	17	4	HIF-2a inh conf=35;HIF-1a counter=104*
Cc1c(C(=O)c2cccc3ccccc23)c2cccc3c2n1[C@H](CN1CCOCC1)CO3	70*	55*	58	79*	-7	14	CF NFkB conf=64*;HIF-2a inh conf=46*;HIF-1a counter=79*
O=C(NC1CCCCC1)Oc1cc2oc(=O)sc2cc1Cl	13	-4	35	39	2	-45
C=C1C(=O)O[C@@H]2C[C@@H](C)[C@@H]3C=CC(=O)[C@@]3(C)[C@@H](O)[C@H]12	97*	88*	106*	92*	-60*	99*	Mdm2-MdmX confirm=100*
CC(=O)OC[C@]12CCC(C)=C[C@H]1O[C@@H]1[C@H](O)[C@@H](OC(C)=O)[C@@]2(C)[C@]12CO2	90*	104*	91*	108*	-56*	99*	HIF-2a inh conf=81*;HIF-1a counter=105*
CC12CC(=O)C3C(CCC4CC(=O)C=CC43C)C1CCC2=O (centres undefined)	23	66*	-2	1	19	8	CF NFkB conf=5
COC(=O)C1=C(c2ccc(S(C)(=O)=O)cc2)C[C@@H]2CC[C@H]1N2C(=O)N1CCC(C)CC1	-2	-5	1	16	-3	7
COc1ccc(-n2c(/C=C/c3ccc(O)cc3)nc3ccccc3c2=O)cc1	-43	-13	4	38	-4	19
CCC(=O)N1N=C(c2c(O)n(CCc3ccccc3)c(=O)[nH]c2=O)CC1c1ccc(OC)c(OC)c1 (centres undefined)	15	-5	.	-10	-15	13
